# Results published in the emibetuzumab library of Makowski et al. (2022).
# Some of the results follow. The true hit rate is not given.
# B1: VH:VL chains; a variant is named by its letters at X, in order (parent)
# chain 1: QVQLVQSGAEVKKPGASVKVSCKASGYTFTDYXMHWVRQAPGQGLEWMGXVNPNXXXTTYNQKFEGRVTMTTDTSTSTAYMELRSLRSDDTAVYYCARXNXLDXWGQGTTVTVSS
# chain 2: DIQMTQSPSSLSASVGDRVTITCSVSSSVSSIYLHWYQQKPGKAPKLLIYSTSNLASGVPSRFSGSGSGTDFTLTISSLQPEDFATYYCQVYSGYPLTFGGGTKVEIK
# Variants of: B1
# Assay: yeast display scFab, FACS + sequencing
# Conditions: with MET
# Method in brief: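 Heavy-chain CDR mutant scFab yeast surface library, enriched by two magnetic rounds on HGFR-Fc-coated Protein A beads and then by FACS. Cells were labelled with 1 nM HGFR-Fc in PBSB with 1% milk and anti-Myc for 3 h at room temperature, and the top 50% antigen-positive cells were gated. Round-3 sorted and input populations were deep sequenced in two replicates. Antigen binding call: positive if a sequence occurred in both antigen-positive samples, negative if it occurred only in input.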
row,Variant,antigen binding call
1,SGREGDSA,no binding
2,DGGGNVSD,no binding
3,DEGGTDWV,no binding
4,SAREGYSV,no binding
5,DEARNAGA,no binding
6,FRGRSSGV,binds
7,FRTADVGV,no binding
8,FRAGSSGV,binds
9,FRGRGSGV,binds
10,FRTRSSGV,binds
11,VTKGGSSA,no binding
12,SEKKADWA,no binding
13,VTTKSDVA,no binding
14,VRTEDDVY,no binding
15,SEGRGSGV,no binding
16,FKGRGSGV,binds
17,VGGTSSSV,no binding
18,VRGTGSWD,binds
19,VRGTGDWD,no binding
20,VRGEGSWD,binds

row,Variant,antigen binding call
1,VRGTGSAD,no binding
2,YTEGDDGV,no binding
3,YTGGDDWV,no binding
4,DEGTDYAA,no binding
5,FKTGDAWS,no binding
6,FKGRGDGS,no binding
7,FKGRGAWS,binds
8,FKGRGAGS,binds
9,DATGGDGA,no binding
10,YKGGSSAD,binds
11,DKGGSSLD,no binding
12,YEGTGSAD,no binding
13,YTGTSSAD,no binding
14,YKGGSSLD,binds
15,DATGGSSA,no binding
16,YKRAAVWD,no binding
17,YKRGDAWD,binds
18,YTRGNAWA,no binding
19,YRRGDFWA,no binding
20,YKRGDAWA,binds

row,Variant,antigen binding call
1,YKRGSAWD,binds
2,YKGRGAAY,binds
3,VEGRGAVY,no binding
4,VKGTGVAY,no binding
5,VKGRGAAY,binds
6,YAGETFGA,no binding
7,SETGGFVV,no binding
8,DGGENDVY,no binding
9,YRKGGSGY,binds
10,YRRKGSGY,binds
11,YTKEASGY,no binding
12,ARTKGSGY,no binding
13,FRGRGSSY,binds
14,FRGRGAAY,binds
15,YRGRGSAY,binds
16,FRGRGSAY,binds
17,YEGGADVF,no binding
18,DAGAADAV,no binding
